PrP UTR inh: inhibition of PrP 5' UTR reporter expression | cell-based PrP 5' UTR mRNA reporter, plate reader | inhibition, % (test concentration not listed) | AID 488862, 2010 | hit rate 0.35% among 340,000; in the data active = inhibition above about 52%
PrPC TRFRET: inhibitors of human cell surface prion protein PrPC, primary screen, cell-based, TR-FRET; Major prion protein (Homo sapiens), P04156; inhibition, % at 13.8 µM; TR-FRET read-out; hit rate 0.43% among 370,000; in the data active = inhibition above about 24%
Mtb hypoxia inh: PubChem AID 1159583. M. tuberculosis hypoxia-regulated fluorescent reporter, fluorescence. fluorescence inhibition, % (concentration not given with the values). hit rate 0.1% among 300,000; in the data active = fluorescence inhibition mostly above about 23%, no sharp cut-off; inactive = mostly below about 17%
Mtb FBA inh: Mtb FBA enzyme inhibitors, primary screen, biochemical, fluorescence, strain H37Rv; AID 588726, 2011; hit rate 2.3% among 360,000; inhibition, % at 1 µM; purified M. tuberculosis FBA, fluorescence read-out
Target sequence (P9WQA3 whole entry, looked up): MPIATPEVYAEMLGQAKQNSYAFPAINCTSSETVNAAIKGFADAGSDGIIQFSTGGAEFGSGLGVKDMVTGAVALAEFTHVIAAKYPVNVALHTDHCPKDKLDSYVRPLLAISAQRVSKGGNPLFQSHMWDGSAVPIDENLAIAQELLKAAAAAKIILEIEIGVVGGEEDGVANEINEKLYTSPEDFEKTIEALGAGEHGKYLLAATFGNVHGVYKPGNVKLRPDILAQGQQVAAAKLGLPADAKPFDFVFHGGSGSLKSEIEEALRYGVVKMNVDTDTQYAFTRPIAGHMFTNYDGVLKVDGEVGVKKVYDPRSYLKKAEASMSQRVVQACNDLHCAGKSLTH
Yp Topo-I inh: Yersinia pestis topoisomerase I inhibitors, primary screen, biochemical, cleavage product accumulation, plate reader, single point | Y. pestis Topo-I cleavage product accumulation | hit rate 0.064% among 360,000 | DNA topoisomerase I (Yersinia pestis CO92) | activity, % at 10 µM; in the data active = activity above about 50%, passing the limit was not always enough
GDH-TPI counter-1: GDH-TPI coupling enzyme inhibitors, primary screen, artefact control for M. tuberculosis FBA inhibitor project, biochemical, absorbance, full deck. hit rate 1.2% among 360,000. GDH-TPI coupled enzyme counterscreen, NADH absorbance. inhibition, % at 4.8 µM; in the data active = inhibition above about 30%
Mtb FBA confirm: M. tuberculosis aldolase blockers, biochemical, fluorescence, strain H37Rv, confirmation; shares compounds with Mtb FBA inh; purified M. tuberculosis FBA, fluorescence read-out; inhibition, % at 1 µM; hit rate 78% among 5,600; AID 651616, 2012
GDH-TPI counter-2: GDH-TPI coupling enzyme inhibitors, artefact control for M. tuberculosis FBA inhibitor project, biochemical, fluorescence, high throughput; shares compounds with Mtb FBA inh; GDH-TPI coupled enzyme counterscreen; inhibition, % at 1 µM; hit rate 81% among 5,600; AID 652141, 2013; in the data active = inhibition above about 10%
A number is an active result; n = inactive; x = not tested or not shown; + = active, no number. An excerpt weighted towards active compounds, which were near 3.8% of everything screened. Rule as the data show it, unless noted: active = inhibition above about 27%; inactive = the rest.

SMILES	PrP UTR inh	PrPC TRFRET	Mtb hypoxia inh	Mtb FBA inh	Yp Topo-I inh	GDH-TPI counter-1	Mtb FBA confirm	GDH-TPI counter-2
Cc1cccc(N2CCN(C(=O)C3COc4ccccc4O3)CC2)c1C (stereo unspecified)	n	n	n	n	n	n	x	x
CCNC(=O)/C(C#N)=C/c1c(N2CCN(C)CC2)nc2c(C)cccn2c1=O	n	n	n	59	n	n	96	73
COc1cccc(-c2c3c([nH]c(=O)c2C#N)CCc2cc(OC)ccc2-3)c1	x	x	n	x	x	x	x	x
Cc1ccc(-c2cn3c(n2)CCCC3)cc1	n	n	n	37.9	n	n	+	158.9
CCCCN(CCCC)c1ccc(C(=O)c2ccccc2C(=O)O)c(O)c1	n	n	n	n	n	n	x	x
COc1cccc(C(=O)Nc2ccc(-c3nc4ccccc4o3)c(O)c2)c1	n	n	n	43.2	n	33.1	46.2	33.0
Cc1c(C)c2ccc(OCC(=O)N3CCC(C(=O)O)(c4ccccc4)CC3)c(C)c2oc1=O	n	n	x	99.2	n	n	102.5	90.6
O=C(CC1CC=CCC(Cc2ccc(F)cc2)C(=O)OCC(Cc2c[nH]c3ccccc23)NC1=O)NCCO (stereo unspecified)	x	x	n	x	x	x	x	x
O=C(Cc1cccs1)NN=C/C=C/c1ccccc1	x	x	n	x	x	x	x	x
Cn1c(-c2ccncc2)nc2ccccc21	n	n	n	n	n	n	x	x
Cc1cccc(C)c1C(O)c1ncc(-c2cccc3ccccc23)[nH]1 (stereo unspecified)	x	n	x	56	n	n	n	n
COc1ccccc1Cc1c(-c2ccc(OC)c(OC)c2)nc2c(C)cc(Br)cn12	x	n	x	n	x	x	x	x
O=c1[nH]cnc2sc3c(c12)CCN(Cc1ccccc1)C3	n	n	n	47	n	n	122	94
COC(=O)c1cc(Br)ccc1-c1ccc(C=Nn2nnnc2N)o1	x	x	n	x	x	x	x	x
CCCc1cc(=O)oc2cc(C)cc(OCC(=O)NCc3ccncc3)c12	n	n	n	61	n	n	53	41
COC(=O)c1sc2cnccc2c1N	n	n	n	110	n	n	91	85
Cc1scc(C(=O)NN=Cc2ccc(Cl)s2)c1C	x	x	n	x	x	x	x	x
C=CCc1cccc(C=Nc2cccn3cc(-c4ccccc4)nc23)c1O	n	n	n	39	n	n	+	176
CC(=O)N(C)c1ccc(NC(=S)Nc2cccc3ccccc23)cc1	n	n	n	n	n	n	x	x
CCOC(=O)C1CCN(c2nc3cc(OC)ccc3cc2C#N)CC1	n	n	x	n	n	n	x	x
O=S(=O)(Nc1ccc2oc(-c3ccccc3)nc2c1)c1ccccc1	n	n	n	49.5	n	n	141.0	112.0
Cc1cc(=O)oc2cc(OCC(=O)OC(C)C(=O)Nc3ccc(S(N)(=O)=O)cc3)ccc12 (stereo unspecified)	n	n	n	33.4	n	n	81.8	66.3
N#Cc1c(NC(=O)CSC2=NCCS2)sc2c1CCCC2	n	n	n	n	n	n	x	x
COc1ccc(CCNC(=O)Nc2ccc3c(c2)c(=O)n(C)n3Cc2ccc(Cl)cc2)cc1OC	x	n	x	88	n	n	29	28
COc1ccc(C2C=CCN(Cc3ccco3)CC(=O)N2Cc2ccc(F)cc2)cc1 (stereo unspecified)	x	x	n	x	x	x	x	x
COc1ccc(C)cc1NC(=O)ON=C1CCCCC1	x	n	x	n	x	x	x	x
COc1ccc2oc(C(=O)OCC(=O)N3C(C)CCCC3C)c(C)c2c1 (stereo unspecified)	n	n	n	40	n	n	41	45
COc1ccc(OC)c(/C=N/NC(=O)CN2CCSCC2)c1	n	n	x	85	n	n	77	66
Cn1c(/C=N/n2cnnc2)nc2ccccc21	n	n	x	45.3	n	37.5	n	n
Cc1cccc2cc(C#N)c(NCCNS(=O)(=O)c3ccc4c(c3)OCCO4)nc12	n	n	n	47	n	n	125	93
